In all, about 5,500 compounds went through this assay and about 2,000 (36%) were called active. Another 18% or so got no clear call; they are omitted. Rule as the data show it: active = normalized growth mostly below about 0.91 (no sharp cut-off); inconclusive = no clear call, values can overlap the other calls; inactive = mostly above about 0.92. Some of the results follow.
Experiment: chemical genetic growth profiling, strain panel (AID 1159580);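 also: tested at 20 µM; growth read once vehicle control cultures reached saturation at 30 °C; 1 = growth at the plate median or of vehicle wells; lower values mean less growth of the strain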
Conditions: S. cerevisiae deletion strains, growth OD

Measured: normalized growth

COc1cc(-c2coc3cc(O)c(OC)c(O)c3c2=O)cc(O)c1OC
inactive: locus YHR030C, strain SLT2, active compounds read low 1.02 | locus YHR079C, strain IRE1, active compounds read low 1.03 | locus YJL095W, strain BCK1, active compounds read low 1.02 | locus YJR066W, strain TOR1, active compounds read low 0.969 | locus YLR113W, strain HOG1, active compounds read low 1.02 | locus YNL183C, strain NPR1, active compounds read low 1 | locus YOR231W, strain MKK1, active compounds read low 1.03 | locus YPL256C, strain CLN2, active compounds read low 1.07

From PubChem BioAssay AID1159580 (chemical genetic matrix, 2015)
